Bioassay records: PubChem, several laboratories
Shown are actives, neighbours in structure and some others; about 4.5% of the full set was active somewhere.
697 NFkB inh – inhibitors of PMA/ionomycin-induced NF-kB reporter, 697 cells, primary screen, B-cell NF-kB inhibitor project, cell-based, luminescence, uHTS; inhibition, % at 4 µM; AID 435022, 2010; hit rate 0.33% among 330,000; 697 B-cell NF-kB luciferase reporter, 16 h; in the data active = inhibition above about 35%
CSC inhib – cancer stem cell viability inhibitors, primary screen, luminescence; cancer stem cell-like cells viability; inhibition, % at 7.5 µM; hit rate 1.1% among 300,000; in the data active = inhibition above about 75%; tested in HMLE shEcad cells
Jurkat NFkB inh – inhibitors of induced NF-kB luciferase reporter, primary screen, TCR NF-kB activation inhibitor project, cell-based, luminescence, uHTS. AID 435003, 2010. hit rate 0.53% among 330,000. inhibition, % at 4 µM. Jurkat, PMA/ionomycin-induced NF-kB luciferase reporter; in the data active = inhibition above about 50%
Mdm2 MdmX PPI – inhibitors of human Mdm2-MdmX association, primary screen, cell-based, luminescence, split luciferase, SaOS-2, uHTS; Protein Mdm4 (Homo sapiens) + E3 ubiquitin-protein ligase Mdm2 (Homo sapiens), …; SaOS-2 split-luciferase Mdm2/MdmX complementation; hit rate 3% among 330,000; AID 485346, 2010; inhibition, % at 8 µM;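 active = inhibition of at least 50% at 8 µM in the primary screen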
Beta apoptosis – inhibitors of cytokine-induced beta cell apoptosis, primary screen, luminescence; INS-1E cytokine-induced death, ATP luminescence, 48 h; percent of positive-control rescue, neutral wells zero; protection from apoptosis, % (concentration not given with the values); hit rate 0.8% among 300,000; AID 435005, 2010;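 active = Every replicate reaches about 75%, or at least half do and their mean reaches it too, limit read from the data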;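 note: higher means more ATP so stronger rescue from cytokine killing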
Gli-Sufu block – Gli-Sufu pathway antagonists, primary screen, luciferase luminescence, Sufu-KO-LIGHT cells, uHTS | Sufu-KO-LIGHT fibroblasts, Gli luciferase reporter luminescence | inhibition, % at 5 µM | hit rate 0.74% among 340,000 | AID 588413, 2011;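 active = inhibition above about 55%, limit read from the data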
697 NFkB conf – PMA/ionomycin-induced NF-kB reporter inhibitors, 697 retest, confirmation, B-cell NF-kB inhibitor project, cell-based, luminescence, single concentration; 697 B-cell NF-kB luciferase, 16 h; hit rate 35% among 2,000; inhibition, % at 4 µM; shares compounds with 697 NFkB inh; in the data active = inhibition mostly above about 28%, no sharp cut-off; inactive = mostly below about 22%
Numbers stand for hits; i = inactive; nt = no result shown.

SMILES | 697 NFkB inh | CSC inhib | Jurkat NFkB inh | Mdm2 MdmX PPI | Beta apoptosis | Gli-Sufu block | 697 NFkB conf
CCc1ccc(-c2nnn(CCC(=O)OC)n2)cc1 | 52 | i | i | i | nt | i | 64
N/C(=N\OC(=O)c1cccc(F)c1)c1ccccn1 | i | i | i | i | i | i | nt
Cc1ccc(NC(=S)Nc2ccc(S(=O)(=O)Nc3ncccn3)cc2)c(C)c1 | 50 | i | i | i | i | i | i
O=C(NCc1cccc(C(F)(F)F)c1)c1ccc2c(c1)OCCO2 | i | i | i | i | i | i | nt
c1ccc(-c2nc(NC3CCCC3)c3ccccc3n2)cc1 | i | i | i | i | i | i | nt
CCOc1ccc(NC(=O)CCCc2cc(-c3ccc(OCC)cc3)on2)cc1 | 40 | i | i | i | i | i | 40
CCc1ccc(-c2nnn(CCC#N)n2)cc1 | i | i | i | i | i | i | nt
CC(=O)C(Cc1ccccc1)NC(=O)COC(=O)c1ccc(-n2cnnn2)cc1 (stereo not drawn) | i | i | i | i | i | i | nt
COc1ccc(C(=O)N2CCN(S(=O)(=O)c3ccc(Br)cc3)CC2)cc1 | i | nt | i | i | i | i | nt
CCc1n[nH]c(=S)n1/N=C/c1cc(Br)c(O)c(OC)c1 | 36 | i | i | i | i | i | i
CCn1c(O)c(C2=c3ccccc3=NC2=O)c2cc(Br)ccc21 | i | i | i | i | i | i | nt
O=C(NCc1cccs1)C(=O)NCC1OCCCN1S(=O)(=O)c1cc(F)ccc1F (stereo not drawn) | i | i | i | i | i | i | nt
Nc1ncnc2c1ncn2-c1ccccc1Cl | nt | nt | nt | nt | nt | i | nt
COc1ccc(O)c(/C=N/NC(=O)c2ccc(N3CCCC3=O)cc2)c1 | i | i | i | i | i | i | i
O=C(CCN1C(=O)/C(=C\c2cccs2)SC1=S)Nc1ccccn1 | i | i | i | i | i | i | nt
CCc1sc(C(=O)Nc2cccc(-n3cnnn3)c2)cc1C | 37 | nt | i | i | i | i | 39
Cc1cc(C)cc(C(=O)OCC(=O)N2CCCCCC2)c1 | i | nt | i | i | nt | i | nt
Cc1ncc(S(=O)(=O)c2ccc(Cl)cc2)c(-c2ccccc2)n1 | 40 | i | i | i | i | i | i
COc1ccc(Cl)cc1NC(=O)CN1CCN(S(=O)(=O)N2CCCCC2)CC1 | i | i | i | i | i | i | nt
Cc1cc(-c2csc3nc[nH]c(=S)c23)cc(C)c1C | 35 | 104 | i | i | i | i | i
COC(=O)c1ccccc1-c1c2ccc(=N)cc-2oc2cc(N)ccc12 | i | nt | i | i | 99 | i | i
COc1ccccc1CNS(=O)(=O)c1cc(C(=O)NCC2CCCO2)c(Cl)cc1Cl (stereo not drawn) | i | nt | i | i | i | i | nt
CN=C1c2cc3cc(OC)ccc3n2CCN1Cc1ccccc1 | nt | nt | nt | nt | nt | i | nt
CC1CC(C)CN(S(=O)(=O)c2ccc(C(=O)NCCCn3ccnc3)cc2)C1 (stereo not drawn) | 70 | 101 | i | i | 114 | i | 50
Nc1ccc(C(=O)N/N=C/c2sc(N3CCOCC3)nc2-c2ccccc2)cc1 | i | i | i | i | i | i | nt
SMILES | 697 NFkB inh | CSC inhib | Jurkat NFkB inh | Mdm2 MdmX PPI | Beta apoptosis | Gli-Sufu block | 697 NFkB conf
CN1C(=O)/C(=C/c2coc3ccc(O)cc3c2=O)SC1=S | i | i | i | i | i | i | nt
CCOc1ccc(-c2cc(CCCC(=O)NCCc3ccc(OC)c(OC)c3OC)no2)cc1 | 37 | i | i | i | i | i | i
COc1cccc(C(=O)Nc2nnc(-c3ccc(Cl)cc3)o2)c1 | i | i | i | i | i | i | nt
O=C(CN(Cc1ccc(Cl)cc1)C(=O)CNS(=O)(=O)c1ccc(F)cc1)NCC1CCCO1 (stereo not drawn) | i | i | i | i | i | i | nt
COC(=O)[C@@]12OC[C@]34[C@H]([C@@H](O)[C@@H]1O)[C@@]1(C)C(=O)C(O[C@@H]5OC(CO)[C@@H](O)[C@@H](O)[C@@H]5O)=C[C@@H](C)[C@@H]1C[C@H]3OC(=O)[C@H](OC(=O)/C=C(\C)C(C)(C)OC(C)=O)[C@@H]24 (stereo partly drawn) | 44 | i | i | i | i | i | 80
CC(=O)c1cn(CC(=O)Nc2cccc(C)c2C)c2ccccc12 | i | i | i | i | i | i | nt
CC1CCCC(C)N1C(=O)COC(=O)C1CCN(S(=O)(=O)c2ccc3c(c2)OCCO3)CC1 (stereo not drawn) | i | i | i | i | i | i | nt
Cn1cc(SCC(=O)NCc2ccc(F)cc2)c2ccccc21 | 40 | i | i | i | i | i | i
O=[N+]([O-])c1cccc(N=Nc2ccc(O)cc2O)c1 | nt | nt | nt | nt | nt | i | nt
COCCN(C(=O)CSc1nnc(-c2cccc(F)c2)n1N)c1c(N)n(Cc2ccccc2)c(=O)[nH]c1=O | i | i | i | i | i | i | nt
COc1cc(/C=N/n2c(COc3ccccc3)n[nH]c2=S)cc(Br)c1O | i | i | i | i | i | i | nt
CCOC(=O)c1[nH]c(C)c(C(=O)NCCc2ccc(OC)cc2)c1C | 36 | i | i | i | i | i | i
CCC(C)NC(=O)c1c(N)n(/N=C/c2ccccn2)c2nc3ccccc3nc12 (stereo not drawn) | 52 | nt | i | i | i | i | 44
COc1ccc(NC(=O)c2nnn(CC(=O)Nc3ccc4c(c3)OCO4)c2N)cc1OC | i | i | i | i | i | i | nt
O=C(Nc1ccc(OC(F)F)cc1)c1ccccn1 | i | nt | i | i | i | i | nt
O=C1/C(=C/Nc2ccc3c(c2)OCO3)CCc2ccccc21 | i | i | i | i | i | i | i
Oc1ccc(Oc2ccc3c(C(F)(F)F)cc(C(F)(F)F)nc3n2)cc1 | 46 | i | i | i | i | i | i
O=C(COc1ccc(Cl)cc1Cl)N1CCN(C(=O)c2ccco2)CC1 | i | i | i | i | i | i | nt
O=C(O)c1ccc(NS(=O)(=O)c2cccc(C(=O)Nc3cccc(C(=O)O)c3)c2)cc1 | i | i | i | i | i | i | nt
C[C@H](CO)N1C[C@H](C)[C@@H](CN(C)S(C)(=O)=O)Oc2c(NC(=O)C3CC3)cccc2C1=O | i | nt | i | i | i | i | nt
Cc1cccc(NC(=O)Cn2c(O)c(N=NC(N)=S)c3ccccc32)c1 | i | i | i | i | i | i | nt
CCOC(=O)N1CCC(NC(=O)c2cc3c(-c4ccc(OC)c(OC)c4)nn(C)c3s2)CC1 | 41 | i | i | i | i | i | i
CC(C)Oc1ccc(C(=O)Nc2ccc(N(C)C)cc2)cc1 | 45 | i | i | i | i | i | 36
CC(=O)Nc1cccc(NC(=O)CSc2nnc3ccc(-c4ccncc4)nn23)c1 | i | i | i | i | i | i | nt
O=C(NCCCN1CCCC1=O)c1c(O)nc2sccn2c1=O | i | i | i | i | nt | i | nt
COc1ccccc1NC(=O)N1CCC(NC(=O)C2CCCCC2)CC1 | i | i | i | i | i | i | nt
COc1ccc(OCC(O)CNC(C)c2ccccc2)cc1 (stereo not drawn) | i | i | i | i | i | i | nt
COc1ccc(/C=N\n2nnc3ccccc32)cc1 | i | i | i | i | i | i | i
CC1CC(C)(C)Nc2ccc(OC(=O)c3ccco3)cc21 (stereo not drawn) | 53 | i | i | i | i | i | 63
